Of roughly 7,900 targets only a part is listed; those with a hit were picked by preference. About 0.6% of all pairs of compound and target were hits. A number with no mark means an inactive call.
Experiments:
Assay in all cases: log2 fold change, soluble protein after heating vs DMSO (PISA); higher = thermal stabilisation; K562 cells, 10 uM, 30 min; active = over 0.2 and 3.5 SD of the protein, either way, in both replicates (recomputed)
[1] = compound: CS(=O)(=O)c1ccc(-c2cnc(N)c(C(=O)Nc3ccccc3)n2)cc1
Procedure, shortened: (§1)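 Values are thermal stability changes relative to control samples and are taken from duplicates. They are stated as log2 fold changes. Before quantification by TMTpro 16plex LC-MS/MS with equalised channel sums, K562 cells at 2×10^6 cells/mL were treated with 10 μM compound for 30 min, heated in aliquots for 3 min across 48°C-58°C, pooled, extracted in PBS with 0.5% NP-40 at 4°C, and centrifuged at 21,000xg for 90 min to give the soluble supernatant.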

crizotinib = compound: C[C@@H](Oc1cc(-c2cnn(C3CCNCC3)c2)cnc1N)c1c(Cl)ccc(F)c1Cl [crizotinib]
Procedure, shortened: as §1

[2] = compound: C[C@@H]1COCCN1C2=NC(=NC(=C2)C3(CC3)S(=O)(=O)C)C4=C5C=CNC5=CC=C4
Procedure, shortened: as §1

[3] = compound: C[C@H](C1=CC=C(C=C1)C(=O)NC2=C3C=CNC3=NC=C2)N
Procedure, shortened: as §1

duvelisib = compound: C[C@H](Nc1ncnc2nc[nH]c12)c1cc2cccc(Cl)c2c(=O)n1-c1ccccc1 [duvelisib]
Procedure, shortened: as §1

gandotinib = compound: Cc1cc(Nc2cc(CN3CCOCC3)c3nc(C)c(Cc4ccc(Cl)cc4F)n3n2)n[nH]1 [gandotinib]
Procedure, shortened: as §1

tozasertib = compound: Cc1cc(Nc2cc(N3CCN(C)CC3)nc(Sc3ccc(NC(=O)C4CC4)cc3)n2)n[nH]1 [tozasertib]
Procedure, shortened: as §1

[4] = compound: Cc1cc(SCc2sc(-c3ccc(C(F)(F)F)cc3)nc2C)ccc1OCC(=O)O
Procedure, shortened: as §1

doramapimod = compound: Cc1ccc(-n2nc(C(C)(C)C)cc2NC(=O)Nc2ccc(OCCN3CCOCC3)c3ccccc23)cc1 [doramapimod]
Procedure, shortened: as §1

ispinesib = compound: Cc1ccc(C(=O)N(CCCN)[C@@H](c2nc3cc(Cl)ccc3c(=O)n2Cc2ccccc2)C(C)C)cc1 [ispinesib]
Procedure, shortened: as §1

bafetinib = compound: Cc1ccc(NC(=O)c2ccc(CN3CC[C@H](N(C)C)C3)c(C(F)(F)F)c2)cc1Nc1nccc(-c2cncnc2)n1 [bafetinib]
Procedure, shortened: as §1

[5] = compound: Cc1cccc(CC(=O)N2CCc3c2ccc(-c2cn(C)c4ncnc(N)c24)c3F)n1
Procedure, shortened: as §1

nilotinib = compound: Cc1cn(-c2cc(NC(=O)c3ccc(C)c(Nc4nccc(-c5cccnc5)n4)c3)cc(C(F)(F)F)c2)cn1 [nilotinib]
Procedure, shortened: as §1

[6] = compound: Cc1nc(Nc2n[nH]c3c2CN(C(=O)N[C@H](CN(C)C)c2ccccc2)C3(C)C)c2sccc2n1
Procedure, shortened: as §1

dasatinib = compound: Cc1nc(Nc2ncc(C(=O)Nc3c(C)cccc3Cl)s2)cc(N2CCN(CCO)CC2)n1 [dasatinib]
Procedure, shortened: as §1

[7] = compound: Cc1ncc(-c2ccnc(Nc3ccc(S(C)(=O)=O)cc3)n2)n1C(C)C
Procedure, shortened: as §1

[8] = compound: Cn1cc(-c2ccc3c(c2)CCN3C(=O)Cc2cccc(C(F)(F)F)c2)c2c(N)ncnc21
Procedure, shortened: as §1

[9] = compound: Cn1cc(-c2ccc3nnc(C(F)(F)c4ccc5ncccc5c4)n3n2)cn1
Procedure, shortened: as §1

tipifarnib = compound: Cn1cncc1[C@@](N)(c1ccc(Cl)cc1)c1ccc2c(c1)c(-c1cccc(Cl)c1)cc(=O)n2C [tipifarnib]
Procedure, shortened: as §1

mubritinib = compound: FC(F)(F)c1ccc(/C=C/c2nc(COc3ccc(CCCCn4ccnn4)cc3)co2)cc1 [mubritinib]
Procedure, shortened: as §1

Sequence of UniProt Q969S8 (Q969S8 whole entry, looked up): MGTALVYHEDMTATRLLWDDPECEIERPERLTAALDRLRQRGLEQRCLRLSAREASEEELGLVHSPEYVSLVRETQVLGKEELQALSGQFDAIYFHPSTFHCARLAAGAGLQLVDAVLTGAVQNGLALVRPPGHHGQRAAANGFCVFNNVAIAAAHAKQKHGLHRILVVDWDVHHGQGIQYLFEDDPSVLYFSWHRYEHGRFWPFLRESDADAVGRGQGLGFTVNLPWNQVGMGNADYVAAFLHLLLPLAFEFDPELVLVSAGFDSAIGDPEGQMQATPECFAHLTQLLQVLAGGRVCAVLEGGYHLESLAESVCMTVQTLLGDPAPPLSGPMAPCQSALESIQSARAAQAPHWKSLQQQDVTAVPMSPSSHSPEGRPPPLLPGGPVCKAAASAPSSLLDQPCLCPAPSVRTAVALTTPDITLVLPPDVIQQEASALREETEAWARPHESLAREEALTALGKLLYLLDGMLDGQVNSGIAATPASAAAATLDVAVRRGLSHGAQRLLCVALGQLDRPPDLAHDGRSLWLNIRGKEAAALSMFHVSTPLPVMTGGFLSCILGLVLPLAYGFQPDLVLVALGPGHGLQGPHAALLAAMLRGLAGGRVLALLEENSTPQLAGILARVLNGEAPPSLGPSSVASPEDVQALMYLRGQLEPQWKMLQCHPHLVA
Sequence of UniProt Q53T59 (Q53T59 whole entry, looked up): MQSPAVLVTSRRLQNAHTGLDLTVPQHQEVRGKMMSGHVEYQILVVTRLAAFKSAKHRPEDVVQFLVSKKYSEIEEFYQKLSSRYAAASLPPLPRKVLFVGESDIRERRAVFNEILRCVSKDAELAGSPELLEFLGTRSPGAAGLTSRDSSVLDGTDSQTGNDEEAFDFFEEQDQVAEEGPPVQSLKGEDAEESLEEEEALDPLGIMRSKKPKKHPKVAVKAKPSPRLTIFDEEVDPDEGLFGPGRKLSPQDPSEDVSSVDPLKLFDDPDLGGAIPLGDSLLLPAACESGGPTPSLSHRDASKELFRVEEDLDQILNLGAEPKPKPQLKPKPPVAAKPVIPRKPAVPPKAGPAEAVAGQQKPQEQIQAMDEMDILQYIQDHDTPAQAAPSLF
Sequence of UniProt Q9HCG7 (Q9HCG7 whole entry, looked up): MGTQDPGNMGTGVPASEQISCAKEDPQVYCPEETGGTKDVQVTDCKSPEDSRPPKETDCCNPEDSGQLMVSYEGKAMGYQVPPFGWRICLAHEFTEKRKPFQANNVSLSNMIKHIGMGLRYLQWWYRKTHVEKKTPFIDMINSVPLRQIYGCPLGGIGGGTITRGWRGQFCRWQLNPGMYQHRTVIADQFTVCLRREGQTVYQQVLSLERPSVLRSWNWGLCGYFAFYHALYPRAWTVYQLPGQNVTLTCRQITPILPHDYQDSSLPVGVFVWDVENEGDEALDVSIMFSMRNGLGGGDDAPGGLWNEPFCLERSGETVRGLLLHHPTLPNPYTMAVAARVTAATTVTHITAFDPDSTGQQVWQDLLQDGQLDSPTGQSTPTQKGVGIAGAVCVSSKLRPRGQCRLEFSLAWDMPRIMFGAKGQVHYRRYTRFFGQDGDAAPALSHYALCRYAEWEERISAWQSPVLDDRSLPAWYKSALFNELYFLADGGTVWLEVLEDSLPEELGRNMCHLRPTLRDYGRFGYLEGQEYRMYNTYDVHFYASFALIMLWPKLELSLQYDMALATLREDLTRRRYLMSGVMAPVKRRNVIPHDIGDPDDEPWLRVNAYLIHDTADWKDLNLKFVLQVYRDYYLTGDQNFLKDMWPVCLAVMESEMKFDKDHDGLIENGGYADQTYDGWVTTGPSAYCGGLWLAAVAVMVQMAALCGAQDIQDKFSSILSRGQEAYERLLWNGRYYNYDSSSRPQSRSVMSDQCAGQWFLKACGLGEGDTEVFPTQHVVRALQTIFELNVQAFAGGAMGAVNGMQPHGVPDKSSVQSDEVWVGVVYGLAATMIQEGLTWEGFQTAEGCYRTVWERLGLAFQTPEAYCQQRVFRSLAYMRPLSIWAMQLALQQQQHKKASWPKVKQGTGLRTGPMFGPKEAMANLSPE
Sequence of UniProt Q70Z53 (Q70Z53 whole entry, looked up): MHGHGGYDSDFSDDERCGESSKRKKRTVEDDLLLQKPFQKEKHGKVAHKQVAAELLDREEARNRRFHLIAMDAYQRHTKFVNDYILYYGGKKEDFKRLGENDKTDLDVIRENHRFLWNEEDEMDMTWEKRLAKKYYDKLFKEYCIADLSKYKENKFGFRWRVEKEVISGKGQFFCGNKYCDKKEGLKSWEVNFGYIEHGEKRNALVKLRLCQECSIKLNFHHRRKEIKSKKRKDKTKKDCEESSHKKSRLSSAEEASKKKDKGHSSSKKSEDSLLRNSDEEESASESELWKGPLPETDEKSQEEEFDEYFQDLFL
Sequence of UniProt Q9UJY4 (Q9UJY4 whole entry, looked up): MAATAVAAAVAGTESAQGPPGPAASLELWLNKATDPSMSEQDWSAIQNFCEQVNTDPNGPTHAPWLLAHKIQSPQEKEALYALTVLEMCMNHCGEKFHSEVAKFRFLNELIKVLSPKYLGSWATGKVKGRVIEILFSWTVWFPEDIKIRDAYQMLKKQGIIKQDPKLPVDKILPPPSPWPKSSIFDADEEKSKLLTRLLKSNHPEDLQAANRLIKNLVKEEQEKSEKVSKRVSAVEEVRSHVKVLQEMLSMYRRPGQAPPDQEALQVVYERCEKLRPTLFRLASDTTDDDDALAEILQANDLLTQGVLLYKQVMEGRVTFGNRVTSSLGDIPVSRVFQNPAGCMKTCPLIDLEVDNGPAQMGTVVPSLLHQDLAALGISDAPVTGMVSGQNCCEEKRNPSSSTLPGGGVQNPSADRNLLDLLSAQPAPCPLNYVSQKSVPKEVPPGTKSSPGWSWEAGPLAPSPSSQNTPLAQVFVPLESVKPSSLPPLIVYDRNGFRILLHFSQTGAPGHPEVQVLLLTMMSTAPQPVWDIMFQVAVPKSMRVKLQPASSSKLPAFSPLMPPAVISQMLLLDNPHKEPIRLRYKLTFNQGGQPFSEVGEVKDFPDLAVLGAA
Sequence of UniProt Q8N9F7 (Q8N9F7 whole entry, looked up): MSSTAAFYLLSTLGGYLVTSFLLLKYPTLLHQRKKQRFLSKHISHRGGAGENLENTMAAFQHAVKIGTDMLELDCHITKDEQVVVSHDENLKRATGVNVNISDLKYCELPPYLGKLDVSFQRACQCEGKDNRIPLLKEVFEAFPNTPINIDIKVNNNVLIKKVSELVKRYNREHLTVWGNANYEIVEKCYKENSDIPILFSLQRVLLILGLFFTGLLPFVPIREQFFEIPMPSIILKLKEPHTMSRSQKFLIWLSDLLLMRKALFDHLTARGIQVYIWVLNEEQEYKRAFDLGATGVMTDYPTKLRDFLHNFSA
Sequence of UniProt P14324 (P14324 whole entry, looked up): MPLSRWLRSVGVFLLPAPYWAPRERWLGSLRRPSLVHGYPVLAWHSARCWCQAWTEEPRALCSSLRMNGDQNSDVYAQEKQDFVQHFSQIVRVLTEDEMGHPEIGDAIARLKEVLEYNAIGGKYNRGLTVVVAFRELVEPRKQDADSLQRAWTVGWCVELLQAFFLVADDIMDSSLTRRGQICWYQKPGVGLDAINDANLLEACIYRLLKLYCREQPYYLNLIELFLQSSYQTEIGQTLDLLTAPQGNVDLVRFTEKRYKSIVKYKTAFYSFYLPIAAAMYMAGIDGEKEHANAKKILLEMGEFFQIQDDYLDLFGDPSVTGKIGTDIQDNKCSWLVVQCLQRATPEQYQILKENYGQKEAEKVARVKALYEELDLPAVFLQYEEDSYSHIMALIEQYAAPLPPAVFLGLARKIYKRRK
Sequence of UniProt Q13227 (Q13227 whole entry, looked up): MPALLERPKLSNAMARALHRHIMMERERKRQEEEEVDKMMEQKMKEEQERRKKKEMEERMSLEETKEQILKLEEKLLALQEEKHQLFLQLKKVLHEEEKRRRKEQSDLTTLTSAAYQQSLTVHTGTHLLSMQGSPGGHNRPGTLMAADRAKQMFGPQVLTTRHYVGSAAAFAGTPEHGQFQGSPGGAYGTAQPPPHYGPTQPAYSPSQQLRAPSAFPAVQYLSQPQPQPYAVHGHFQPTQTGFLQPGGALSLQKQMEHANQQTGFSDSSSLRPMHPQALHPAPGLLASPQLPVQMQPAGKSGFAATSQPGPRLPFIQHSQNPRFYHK
Sequence of UniProt Q9BVP2 (Q9BVP2 whole entry, looked up): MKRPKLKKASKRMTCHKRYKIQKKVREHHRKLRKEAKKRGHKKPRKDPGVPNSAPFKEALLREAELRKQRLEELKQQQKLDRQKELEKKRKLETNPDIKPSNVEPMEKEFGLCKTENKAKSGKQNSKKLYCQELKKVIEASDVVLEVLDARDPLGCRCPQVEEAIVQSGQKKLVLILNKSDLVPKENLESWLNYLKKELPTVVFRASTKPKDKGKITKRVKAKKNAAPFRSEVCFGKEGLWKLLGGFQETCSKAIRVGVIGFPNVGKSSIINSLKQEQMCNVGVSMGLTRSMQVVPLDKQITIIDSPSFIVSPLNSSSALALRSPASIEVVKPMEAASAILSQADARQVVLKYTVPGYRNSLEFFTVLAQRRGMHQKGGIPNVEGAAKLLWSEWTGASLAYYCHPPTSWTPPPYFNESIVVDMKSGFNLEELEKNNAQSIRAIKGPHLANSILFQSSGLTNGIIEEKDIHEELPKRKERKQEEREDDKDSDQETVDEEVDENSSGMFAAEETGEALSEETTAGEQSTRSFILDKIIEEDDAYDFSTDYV
Sequence of UniProt P0C0S5 (P0C0S5 whole entry, looked up): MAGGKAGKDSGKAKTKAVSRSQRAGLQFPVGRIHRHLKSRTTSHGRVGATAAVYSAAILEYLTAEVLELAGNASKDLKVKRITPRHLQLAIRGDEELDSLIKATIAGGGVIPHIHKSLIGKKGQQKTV

Row | Target | log2 fold change [1] | log2 fold change (crizotinib) | log2 fold change [2] | log2 fold change [3] | log2 fold change (duvelisib) | log2 fold change (gandotinib) | log2 fold change (tozasertib) | log2 fold change [4] | log2 fold change (doramapimod) | log2 fold change (ispinesib) | log2 fold change (bafetinib) | log2 fold change [5] | log2 fold change (nilotinib) | log2 fold change [6] | log2 fold change (dasatinib) | log2 fold change [7] | log2 fold change [8] | log2 fold change [9] | log2 fold change (tipifarnib) | log2 fold change (mubritinib)
1 | GDPD1 (UniProt Q8N9F7) | 0.086 | 0.035 | 0.074 | -0.057 | 0.023 | 0.012 | 0.043 | -0.033 | 0.078 | 0.353 (active) | 0.088 | -0.141 | 0.1 | 0.104 | 0.023 | -0.045 | 0.046 | -0.031 | 0.106 | 0.096
2 | GLS isoform 3 (UniProt O94925) | 0.038 | 0.021 | 0.256 | -0.007 | 0.077 | -0.264 | 0.014 | 0.064 | 0.023 | 0.219 | 0.045 | 0.028 | -0.238 | -0.162 | -0.282 | 0.046 | -0.097 | 0.114 | -0.208 | -0.492 (active)
3 | FRA10AC1 isoform 3 (UniProt Q70Z53) | -0.082 | 0.201 | 0.059 | 0.029 | 0.07 | 0.189 | -0.123 | -0.116 | -0.044 | – | -0.087 | 0.018 | -0.034 | -0.039 | -0.051 | 0.085 | -0.076 | – | -0.055 | 0.011
4 | HRC (UniProt P23327) | 0.027 | 0.096 | -0.342 (active) | 0.012 | 0.062 | 0.064 | -0.053 | -0.033 | -0.033 | 0.037 | -0.098 | -0.147 | 0.01 | -0.017 | 0.055 | -0.039 | -0.038 | 0.037 | 0.016 | 0.041
5 | H2AZ1 (UniProt P0C0S5) | -0.027 | -0.062 | -0.47 | 0.345 | -0.09 | -0.006 | -0.146 | -0.084 | 0.178 | -0.147 | 0.173 | -0.204 | -0.138 | -0.029 | -0.092 | -0.006 | -0.369 | -0.133 | 0.013 | -0.083
6 | FDPS (UniProt P14324) | 0.07 | -0.768 (active) | 0.073 | 0.117 | 0.059 | -0.091 | -0.193 | 0.222 | 0.004 | -0.493 (active) | 0.057 | 0.204 | -0.156 | 0.035 | -0.392 | -0.027 | 0.209 | 0.441 | -0.258 | 0.39
7 | FGG (UniProt P02679) | – | – | – | – | – | -0.153 | – | – | – | -0.052 | – | 0.165 | – | – | – | – | – | -0.018 | 0.127 | –
8 | H3-3A (UniProt P84243) | 0.082 | – | – | 0.038 | -0.184 | – | -0.066 | 0.106 | – | – | -0.046 | – | -0.038 | -0.123 | -0.133 | -0.067 | 0.08 | – | -0.261 | 0.236
9 | HNRNPUL1 (UniProt M0R247) | -0.057 | 0.151 | – | 0.722 | 0.673 | – | -0.187 | -0.374 | -0.014 | – | – | – | 0.061 | -0.13 | 0.206 | 0.025 | -0.024 | – | 0.259 | –
10 | GPS2 (UniProt Q13227) | -0.114 | 0.019 | 0.208 | – | – | – | -0.221 | – | 0.047 | 0.31 (active) | -0.157 | – | 0 | -0.045 | – | -0.074 | – | 0.02 | -0.033 | -0.059
11 | HDAC10 (UniProt Q969S8) | – | – | – | -0.045 | 0.04 | 0.008 | -0.113 | 0.042 | – | 0.065 | -0.255 | -0.073 | -0.118 | -0.075 | -0.027 | -0.08 | 0.071 | 0.001 | 0.046 | 0.116
12 | HSPA8 (UniProt E9PN89) | 0.12 | 0.063 | 0.024 | 0.377 | – | -0.068 | -0.122 | – | 0 | – | -0.04 | -0.338 | -0.12 | 0.041 | – | -0.123 | -0.063 | – | 0.122 | 0.004
13 | HAUS4 (UniProt Q9H6D7) | 0.068 | – | 0.024 | 0.139 | -0.303 | 0.015 | 0.041 | -0.195 | – | -0.259 | -0.069 | 0.023 | 0.08 | 0.086 | 0.178 | 0.567 | -0.045 | -0.051 | -0.115 | -0.547
14 | HS1BP3 (UniProt Q53T59) | 0.06 | -0.044 | 0.028 | 0.143 | 0.096 | – | – | -0.012 | 0.089 | -0.165 | -0.022 | – | -0.023 | -0.104 | -0.047 | -0.029 | 0.062 | -0.067 | -0.038 | –
15 | GNL3 (UniProt Q9BVP2) | 0.126 | – | -0.009 | 0.065 | 0.124 | 0.098 | -0.079 | -0.053 | – | – | -0.038 | -0.078 | -0.007 | 0.011 | -0.031 | 0.056 | 0.069 | – | – | 0.134
16 | GBA2 (UniProt Q9HCG7) | 0.091 | 0.094 | 0.051 | 0.004 | 0.041 | – | -0.053 | 0.067 | 0.056 | – | 0.045 | – | -0.057 | -0.061 | -0.144 | 0.007 | 0.138 | – | 0.091 | 0.234
17 | GPNMB (UniProt Q14956) | – | – | -0.151 | – | – | – | – | – | – | – | – | – | – | – | – | – | – | – | – | –
18 | GGA2 (UniProt Q9UJY4) | 0.038 | -0.089 | 0.032 | 0.036 | 0.053 | – | -0.025 | 0.015 | 0.009 | -0.177 | 0.024 | – | -0.031 | 0.065 | 0.075 | -0.013 | 0.024 | 0.034 | -0.003 | 0.014
19 | GREB1 (UniProt Q4ZG55) | 0.121 | 0.163 | -0.046 | 0.12 | – | – | -0.171 | – | -0.007 | – | – | – | – | – | – | – | 0.046 | – | – | –
